# Records with an inconclusive call do not appear. Where a call stands in place of a potency, no number is given. Active and inactive are the calls of the source. Calls come from the whole dose curve; as a rule, active = well fitted curve in the direction sought with a large enough effect; inconclusive = small, poorly fitted or top-dose-only effect, or another doubt; inactive = no such curve, though single readings can be large; an effect the other way counts as inactive or inconclusive. Peptide text beside a SMILES is read from it.
# Tests used:
# [1] = Quantitative High-Throughput drug screen in 47 multiple myeloma cell lines against the NCATS MIPE library collection: ARP1_JJKsccF8 cell viability assay (AID 1918928; note: nearly all actives have a fitted effect of over 40% in size)
# Outline: (§1)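 ATP readout (CellTiter-Glo), 48 h drug incubation, 37 °C/5% CO2, 500 cells per well; normalisation to DMSO (100%) and media-only (0%) controls.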
# [2] = Quantitative High-Throughput drug screen in 47 multiple myeloma cell lines against the NCATS MIPE library collection: ARD_JJKsccE7 cell viability assay (AID 1918929)
# Outline: (§2)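 CellTiter-Glo ATP luminescence gave viability after 48 h compound treatment at 37C of 500 multiple myeloma cells per well. Normalisation used DMSO-only wells as 100% and media-only wells as 0% viability; primary qHTS of approved and investigational drugs.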
# [3] = Quantitative High-Throughput drug screen in 47 multiple myeloma cell lines against the NCATS MIPE library collection: Karpas620_DSMZ cell viability assay (AID 1918959); note: nearly all actives have a fitted effect of over 30% in size
# Outline: (§3)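 Myeloma cell lines, 500 cells per well, exposed to MIPE 4.0 library compounds for 48 h at 37C, 5% CO2. Viability from ATP by CellTiter-Glo luminescence; normalised to DMSO (100%) and media-only (0%) wells.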
# [4] = Quantitative High-Throughput drug screen in 47 multiple myeloma cell lines against the NCATS MIPE library collection: KMM1_JCRB cell viability assay (AID 1918960); note: nearly all actives have a fitted effect of over 30% in size
# Outline: as §1
# [5] = Quantitative High-Throughput drug screen in 47 multiple myeloma cell lines against the NCATS MIPE library collection: Karpas417_ECACC cell viability assay (AID 1918961); conditions: Karpas417 myeloma viability, CellTiter-Glo ATP luminescence, 48 h; viability (% of DMSO): at 45.8 µM (top of the series)
# Outline: as §3
# [6] = Quantitative High-Throughput drug screen in 47 multiple myeloma cell lines against the NCATS MIPE library collection: KHM11_PLB cell viability assay (AID 1918962); note: nearly all actives have a fitted effect of over 35% in size
# Outline: as §3
# [7] = Quantitative High-Throughput drug screen in 47 multiple myeloma cell lines against the NCATS MIPE library collection: JIM3_ECACC cell viability assay (AID 1918963; note: nearly all actives have a fitted effect of over 35% in size)
# Outline: as §3
# [8] = Quantitative High-Throughput drug screen in 47 multiple myeloma cell lines against the NCATS MIPE library collection: JIM1_ECACC cell viability assay (AID 1918964)
# Outline: as §2
# [9] = Quantitative High-Throughput drug screen in 47 multiple myeloma cell lines against the NCATS MIPE library collection: INA6_PLB cell viability assay (AID 1918965; note: nearly all actives have a fitted effect of over 55% in size)
# Outline: as §3
# [10] = Quantitative High-Throughput drug screen in 47 multiple myeloma cell lines against the NCATS MIPE library collection: JJN3_DSMZ cell viability assay (AID 1918966; note: nearly all actives have a fitted effect of over 50% in size)
# Outline: as §2
# Potency is the fitted concentration of half-maximal effect.
SMILES,Potency [1],Potency [2],Potency [3],Potency [4],Potency [5],Potency [6],Potency [7],Potency [8],Potency [9],Potency [10]
Cc1ncc([N+](=O)[O-])n1CC(C)O (configuration not stated),inactive,inactive,inactive,inactive,–,–,–,–,–,–
CCN(CC)CCOc1ccc(Nc2ncc3cc(-c4c(Cl)cccc4Cl)c(=O)n(C)c3n2)cc1,2.64 µM (active),0.166 µM (active),2.09 µM (active),0.0332 µM (active),0.105 µM (active),1.32 µM (active),0.118 µM (active),0.0833 µM (active),–,–
Clc1ccc(C(Cn2ccnc2)OCc2c(Cl)cccc2Cl)c(Cl)c1 (configuration not stated),23.5 µM (active),16.6 µM (active),18.7 µM (active),18.7 µM (active),16.6 µM (active),–,–,23.5 µM (active),29.6 µM (active),–
CCC1=C(C)CN(C(=O)NCCc2ccc(S(=O)(=O)NC(=O)NC3CCC(C)CC3)cc2)C1=O (configuration not stated),inactive,inactive,inactive,inactive,–,inactive,inactive,–,inactive,–
C[C@@H](c1ncncc1F)[C@](O)(Cn1cncn1)c1ccc(F)cc1F,inactive,inactive,inactive,inactive,–,–,inactive,inactive,inactive,–
COC1=C(OC)C(=O)C(CCCCCCCCCCO)=C(C)C1=O,23.5 µM (active),20.9 µM (active),11.8 µM (active),18.7 µM (active),–,26.4 µM (active),18.7 µM (active),–,18.7 µM (active),18.7 µM (active)
Nc1nc(N)c(N=O)c(OCC2CCCCC2)n1,14.8 µM (active),5.26 µM (active),13.2 µM (active),6.62 µM (active),2.64 µM (active),–,9.35 µM (active),–,5.26 µM (active),–
COC(=O)N[C@H](C(=O)N[C@@H](Cc1ccccc1)[C@@H](O)CN(Cc1ccc(-c2ccccn2)cc1)NC(=O)[C@@H](NC(=O)OC)C(C)(C)C)C(C)(C)C,16.6 µM (active),inactive,inactive,inactive,–,inactive,inactive,–,inactive,–
CC[C@]1(O)C[C@H]2CN(CCc3c([nH]c4ccccc34)[C@@](C(=O)OC)(c3cc4c(cc3OC)N(C=O)[C@H]3[C@@](O)(C(=O)OC)[C@H](OC(C)=O)[C@]5(CC)C=CCN6CC[C@]43[C@@H]65)C2)C1,0.003 µM (active),0.0662 µM (active),0.0166 µM (active),0.0469 µM (active),0.935 µM (active),–,–,0.0209 µM (active),–,–
N=C(N=C(N)N)N1CCOCC1,inactive,inactive,inactive,inactive,–,–,inactive,inactive,inactive,–
CN(C)CCCC1(c2ccc(F)cc2)OCc2cc(C#N)ccc21 (configuration not stated),inactive,inactive,inactive,inactive,–,inactive,inactive,–,–,–
COc1ccc(C2(C#N)CCC(C(=O)O)CC2)cc1OC1CCCC1 (configuration not stated),inactive,inactive,inactive,inactive,–,–,inactive,–,18.7 µM (active),inactive
Cc1cc(=O)oc2cc(O)ccc12,inactive,inactive,inactive,inactive,–,0.0662 µM (active),inactive,–,inactive,–
COC(=O)C1=C(C)NC(C)=C(C(=O)OC(C)C)C1c1cccc2nonc12 (configuration not stated),inactive,inactive,inactive,inactive,inactive,–,–,inactive,26.4 µM (active),–
O=C(NCCO[N+](=O)[O-])c1cccnc1,inactive,inactive,inactive,inactive,–,–,inactive,inactive,–,–
CC1(C)C(=O)N(CCN2CCC(C(=O)c3ccc(F)cc3)CC2)c2ccccc21,20.9 µM (active),9.35 µM (active),3.72 µM (active),8.33 µM (active),–,2.09 µM (active),–,–,1.66 µM (active),–
Nc1cc(C(Cl)=C(Cl)Cl)c(S(N)(=O)=O)cc1S(N)(=O)=O,inactive,inactive,inactive,inactive,inactive,inactive,inactive,inactive,inactive,–
COc1ccc2cc([C@H](C)C(=O)O)ccc2c1,inactive,inactive,inactive,inactive,–,29.6 µM (active),–,inactive,inactive,–
COC(=O)[C@H](Cc1ccccc1)NC(=O)[C@@H](N)CC(=O)O (H-Asp-Phe-OMe),inactive,inactive,inactive,inactive,–,inactive,inactive,inactive,inactive,–
Cc1cc(C2CCCCC2)n(O)c(=O)c1,9.35 µM (active),9.35 µM (active),8.33 µM (active),9.35 µM (active),2.96 µM (active),4.69 µM (active),8.33 µM (active),3.32 µM (active),6.62 µM (active),18.7 µM (active)
CN(C)c1ccc2nc3ccc(=[N+](C)C)cc-3sc2c1,1.66 µM (active),13.2 µM (active),3.72 µM (active),2.35 µM (active),6.62 µM (active),4.18 µM (active),2.35 µM (active),9.35 µM (active),1.48 µM (active),–
Cc1ccc(C(=O)c2cc(O)c(O)c([N+](=O)[O-])c2)cc1,inactive,20.9 µM (active),–,–,–,–,–,–,–,–

# — PubChem BioAssay (NCATS)
